Measured values reported in the supplement of paper PMC7366291.
Structures can show the parent of a compound that is named as a salt. ± gives the standard deviation of the averaged measurements.

These compounds were tested on Danio rerio Tg(wt1b:EGFP) embryo, pronephros (assay: glomerular width (mean of left and right), fold change vs DMSO control; higher = wider glomerulus). Conditions: 25 µM; exposure: 24-48 hpf.
In short: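 Dechorionated Tg(wt1b:EGFP) zebrafish embryos were treated with 25 μM compound in 0.5% DMSO, in HEPES-buffered E3 with 0.003% PTU, from 24 to 48 hpf at 28.5°C. On maximum projections of dorsal pronephros images, 16 hand-placed reference points in Fiji gave distances and angles, and values more than 2 SD from the feature mean were left out. Results are fold changes over the mean of same-day DMSO-treated embryos.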

Structure (SMILES) | glomerular width
CC(Oc1c(Cl)cccc1Cl)C1=NCCN1 (centres undefined) [Lofexidine] | 0.9921 ± 0.0057
CCC(=O)[C@@]1(C)[C@H](C)C[C@H]2[C@@H]3CCC4=CC(=O)C=C[C@]4(C)[C@H]3[C@@H](O)C[C@@]21C [Rimexolone] | 1.02 ± 0.017
CC(=O)Oc1cc(C(F)(F)F)ccc1C(=O)O [Triflusal] | 0.901 ± 0.012
COC(=O)[C@@H]1[C@H]2C[C@H]3c4[nH]c5ccccc5c4CCN3C[C@@H]2CC[C@@H]1O [Yohimbine hydrochloride] | 1.08 ± 0.069
COc1cc([S+](C)[O-])ccc1-c1nc2cccnc2[nH]1 (centres undefined) [Sulmazole] | 1.05 ± 0.015
N=C(N)N/N=C/c1c(Cl)cccc1Cl [Guanabenz acetate] | 1.072 ± 0.01
CC1CC(OC(=O)c2ccccc2O)CC(C)(C)C1 (centres undefined) [Homosalate] | 0.8777 ± 0.0016
CCC(=O)O[C@@H](O[P@](=O)(CCCCc1ccccc1)CC(=O)N1C[C@H](C2CCCCC2)C[C@H]1C(=O)O)C(C)C [Fosinopril] | 1.01 ± 0.023
Nc1nc(NC2CC2)c2ncn([C@H]3C=C[C@@H](CO)C3)c2n1 [Abacavir Sulfate] | 1.05 ± 0.052
CC(C)(C#N)c1cc(Cn2cncn2)cc(C(C)(C)C#N)c1 [Anastrozole] | 1.059 ± 0.0058
CCCc1cc(C(N)=S)ccn1 [Prothionamide] | 0.9746 ± 0.0041
CCn1cc(C(=O)O)c(=O)c2cnc(N3CCNCC3)nc21 [Pipemidic acid] | 1.05 ± 0.013
CC[C@H]1OC(=O)[C@H](C)[C@@H](O[C@H]2C[C@@](C)(OC)[C@@H](O)[C@H](C)O2)[C@H](C)[C@@H](O[C@@H]2O[C@H](C)C[C@H](N(C)C)[C@H]2O)[C@](C)(O)C[C@@H](C)C(=O)[C@H](C)[C@@H](O)[C@]1(C)O [Erythromycin] | 1.042 ± 0.0044
C[C@H](CCC(=O)O)[C@H]1CC[C@H]2[C@@H]3[C@H](O)C[C@@H]4C[C@H](O)CC[C@]4(C)[C@H]3CC[C@]12C [Chenodiol] | 0.744 ± 0.025
Nc1nc(=O)c2nc(CNc3ccc(C(=O)N[C@@H](CCC(=O)O)C(=O)O)cc3)cnc2[nH]1 [Folic acid] | 0.941 ± 0.044
C[C@H](Cc1cc2c(c(C(N)=O)c1)N(CCCO)CC2)NCCOc1ccccc1OCC(F)(F)F [Silodosin] | 0.985 ± 0.067
COCCCOc1ccnc(C[S+]([O-])c2nc3ccccc3[nH]2)c1C (centres undefined) [Rabeprazole Sodium salt] | 1.01 ± 0.019

Structure (SMILES) | glomerular width
CC(C)NCC(O)c1ccc2ccccc2c1 (centres undefined) [Pronethalol hydrochloride] | 0.96 ± 0.036
CCCC(CCC)C(=O)O [Valproic acid] | 0.725 ± 0.057
CCN(CC)CCOC(=O)C1(C2CCCCC2)CCCCC1 [Dicyclomine hydrochloride] | 1.12 ± 0.03
CC1(C)NC(=O)N(c2ccc([N+](=O)[O-])c(C(F)(F)F)c2)C1=O [Nilutamide] | 1.13 ± 0.035
CCOC(=O)[C@@](C)(N)Cc1ccc(O)c(O)c1 [Methyldopate hydrochloride] | 0.9116 ± 0.0027
O=C1C(O)=C([C@H]2CC[C@H](c3ccc(Cl)cc3)CC2)C(=O)c2ccccc21 [Atovaquone] | 0.992 ± 0.027
CCCSc1ccc2[nH]c(NC(=O)OC)nc2c1 [Albendazole] | 0.591 ± 0.025
Cc1ccc(N(CC2=NCCN2)c2cccc(O)c2)cc1 [Phentolamine hydrochloride] | 1.08 ± 0.02
CCN(CC)CCOCCOC(=O)C1(c2ccccc2)CCCC1 [Carbetapentane citrate] | 0.949 ± 0.062
O=C(NCCNCC(O)COc1ccc(O)cc1)N1CCOCC1 (centres undefined) [Xamoterol hemifumarate] | 0.983 ± 0.011
C[N+]1(CCCCC[N+]2(C)CCCC2)CCCC1 [Pentolinium bitartrate] | 1.0393 ± 0.0007
CCCc1nc2c(C)cc(-c3nc4ccccc4n3C)cc2n1Cc1ccc(-c2ccccc2C(=O)O)cc1 [Telmisartan] | 0.988 ± 0.024
C[C@H](CCC(=O)O)[C@H]1CC[C@H]2[C@@H]3C(=O)C[C@@H]4CC(=O)CC[C@]4(C)[C@H]3CC(=O)[C@]12C [Dehydrocholic acid] | 0.978 ± 0.07
O=C(O)CCNC(=O)c1ccc(/N=N/c2ccc(O)c(C(=O)O)c2)cc1 [Balsalazide Sodium] | 1.03 ± 0.012
Nc1ccc(S(=O)(=O)Nc2ccc(Cl)nn2)cc1 [Sulfachloropyridazine] | 0.973 ± 0.029
CC(C)NC(=N)NC(=N)Nc1ccc(Cl)cc1 [Proguanil hydrochloride] | 0.978 ± 0.0098
O=C1CC[C@@H](C(=O)N2CSC[C@H]2C(=O)O)N1 [Pidotimod] | 1.05 ± 0.025
